Sampled rows, rich in hits. Any-hit rate of the full collection: about 3.8%.
ATXN viability = Viability Counterscreen for Primary qHTS for Inhibitors of ATXN expression. S2 cells (HEK-293 line with an ATXN2-luciferase reporter) viability, CellTiter-Fluor protease fluorescence, 24 h. Potency, µM (series often up to 56.7 µM), actives largely listed as cytotoxic. hit rate 0.49% among 400,000. AID 651635, 2014; note: nearly all actives have a fitted effect of over 40% in size
HT1080NT lethal = qHTS for induction of synthetic lethality in tumor cells producing 2HG: qHTS for the HT-1080-NT fibrosarcoma cell line; Potency, µM (doses to about 46.1 µM), for inactives: at the top dose activity, negative = less viability, hits mostly cytotoxic; HT-1080-NT fibrosarcoma viability, CellTiter-Glo ATP luminescence, 48 h; hit rate 1.6% among 360,000; AID 686970, 2013;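 note: NT is the 2HG producing partner of a matched IDH1 knockdown line; 0% = DMSO-treated cells and -100% = media-only wells without cells; nearly all actives have a fitted effect of over 55% in size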
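Toxicity toward the 2HG-producing NT line was scored as %Activity, normalised to DMSO and no-cell wells, from CellTiter-Glo luminescence after 48 hours' treatment.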
ATXN2 expr inh = Primary qHTS for Inhibitors of ATXN expression | AID 1745845, 2022 | hit rate 0.72% among 360,000 | HEK-293 ATXN2-luciferase reporter, luminescence, 24 h | Potency, µM (titrated, usually from 57 µM), for the others: at the highest dose activity change, negative = inhibition, most hits filed as inhibitors; note: % is set by controls: 0 for no effect and ±100 for the full control effect; nearly all actives have a fitted effect of over 55% in size
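qHTS (up to 57 uM final) was run with 24 h compound exposure of reporter cells at 37 °C. Each well was multiplexed: SteadyGlo luminescence measured ATXN2-luciferase expression after a fluorogenic Gly-Phe-AFC viability readout (25 uM final).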
TGFb inhibitor = qHTS for Inhibitors of TGF-b; HepG2 CAGA-GFP TGF-b/SMAD3 reporter, GFP fluorescence, 18 h; TGF-beta stimulated, 500 pg/mL final; hit rate 1.2% among 410,000; AID 588855, 2011; Potency, µM (titrated, usually from 46.1 µM), inactives show at the highest dose activity, negative = inhibition, hits mostly inhibitors; note: % is set by controls: 0 for no effect and ±100 for the full control effect; nearly all actives have a fitted effect of over 65% in size
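HEPG2 CAGA-GFP reporter cells (1000/well, DMEM with 1% FBS) received compounds, then recombinant TGF-beta at 500 pg/mL final for 18 hours at 37 degrees C. Per-cell GFP summed per well was normalised to unstimulated and stimulated DMSO controls before curve fitting.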
HT1080 IDH1KD tx = qHTS for induction of synthetic lethality in tumor cells producing 2HG: qHTS for the HT-1080-IDH1KD cell line. HT-1080 IDH1 knockdown viability, ATP luminescence, 48 h. Potency, µM (highest dose often 46.1 µM), for the others: top-dose activity, negative = toxicity, usual class: cytotoxic. AID 686971, 2013. hit rate 2% among 360,000;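 note: 0% = DMSO wells and -100% = cell-free medium wells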
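Viability of IDH1-knockdown HT-1080 fibrosarcoma cells was assessed by CellTiter-Glo after 48 h at 37 °C with titrated compound; concentration-effect curves were classified by fit quality and response size.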
HepG2 viability = qHTS for Inhibitors of TGF-b: Cytotox Counterscreen; HepG2 CAGA-GFP viability, ATP luminescence, 18 h; Potency, µM (highest dose often 46.1 µM), for inactives: at the highest dose activity change, negative = cytotoxicity, most hits filed as cytotoxic; hit rate 0.76% among 410,000
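CellTiter-Glo luminescence gave cytotoxicity after 18 hours at 37 degrees C. The cells were HepG2 CAGA-GFP in 1% FBS DMEM, stimulated with 500 pg/mL TGF-beta after compound addition. %Activity was normalised to no-cell wells (complete cell-killing) and DMSO (no toxicity), and curves were fitted and classified.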
Numbers without * were called inactive; i = inactive; ? = inconclusive; nt = no result given; ! = a repeat was not active. Calls come from the whole dose curve; as a rule, active = well fitted curve in the direction sought with a large enough effect; inconclusive = small, poorly fitted or top-dose-only effect, or another doubt; inactive = no such curve, though single readings can be large; an effect the other way counts as inactive or inconclusive. Potency is the fitted concentration of half-maximal effect.

SMILES	ATXN viability	HT1080NT lethal	ATXN2 expr inh	TGFb inhibitor	HT1080 IDH1KD tx	HepG2 viability
O=C(Nc1cc(Sc2ccccn2)cc([N+](=O)[O-])c1)c1cccc(Cl)c1	?	?	?	11.2µM*	?	-69.3%
COc1ccc(N/C=C2\CCc3ccccc3C2=O)cc1	i	?	-55.4%	-29.7%	?	11.2µM*
CC[n+]1c(/C=C(\C)OC)sc2ccccc21	i	20.5%	-10.4%	-0.9%	10.7%	1.5%
NC(=S)N/N=C/c1ccc(C(F)(F)F)cc1	i	?	-27.5%	-29.4%	20.6µM*	-22.1%
O=C(Nc1ccc2c(c1)OCO2)c1cc(-c2cccc(O)c2)on1	i	23.1µM*	15.8%	5.0%	11.6µM*	-0.4%
CCCCNC(=O)c1ccc2nc(CC)c(N(CCC(C)C)CCN(C)C)n2c1	i	?	-11.0%	6.5%	?	-17.6%
COc1cc(/C=N/NC(=O)c2ccncc2)ccc1OC(=O)c1cccc(Br)c1	i	9.3%	-10.4%	-1.6%	6.3%	-12.4%
O=C(CCl)N1N=C(c2cccs2)CC1c1ccco1 (stereo not drawn)	nt	5.17µM*	4.23µM*	11.2µM*	4.11µM*	-89.5%
Cc1cccc(N2CCN(S(=O)(=O)c3ccc4c(c3)C(C(C)C)C(=O)N4)CC2)c1C (stereo not drawn)	i	nt	?	15.8µM*	nt	-56.6%
COc1cccc(/C=N/NC(=S)NCCc2ccccc2)c1	i	-29.2%	-16.8%	25.1µM*	?	-11.5%
Fc1cccc(/C=N/NC(=S)Nc2ccccc2Cl)c1	i	?	50.5%	?	?	-15.9%
C=CCN(CC=C)S(=O)(=O)c1ccc2nc(NC(=O)C(C)C)sc2c1	i	3.66µM*	-25.7%	-1.7%	7.31µM*	-3.7%
Clc1ccc(/C=C/c2ccncc2)cc1Cl	nt	nt	nt	?	nt	-53.8%
O=C(COc1ccccc1)NCCc1csc(-c2ccc(Cl)cc2)n1	i	nt	-17.6%	11.2µM*	nt	-73.2%
CCOc1ccc2nc(C)cc(Nc3cccc([N+](=O)[O-])c3)c2c1	nt	-27.5%	28.2µM*	?	18.4µM*	-100.7%
O=C(CN1C(=O)C(c2ccc(F)cc2)=NC12CCCCCC2)Nc1ccccc1Cl	nt	nt	nt	?	nt	-22.1%
COc1cccc(/C=C/c2nccc3ccccc23)c1OC	nt	nt	nt	3.3%	nt	-8.4%
O=C1CSC(=S)N1Nc1ccccc1	i	?	?	13.5%	5.8µM*	-1.3%
CC(C)OC(=O)c1ccc(NCc2cc(O)ccc2O)cc1	nt	20.6µM*	?	?	18.4µM*	1.6%
CCC1CN(CCNC(=O)c2cscn2)Cc2cc(OC)ccc2O1 (stereo not drawn)	i	nt	nt	nt	nt	nt
COC(=O)C1=C(C)N(Cc2ccccc2)C(=NCc2cccc(C(F)(F)F)c2)N[C@H]1c1cccc(F)c1	nt	?	31.6µM*	?	?	14.1µM*
CCOc1ccc(NC(=O)Cn2c(=O)n(CCc3ccccc3)c(=O)c3c4c(sc32)CN(C(C)=O)CC4)cc1	i	nt	-20.5%	-16.9%	nt	-32.5%
CCCCC[n+]1ccn(C2=C([O-])c3ccccc3C(=O)/C2=N\S(=O)(=O)c2ccc(Br)cc2)c1	i	-7.4%	nt	1.58µM*	-2.1%	3.98µM*
CCCCn1c(/N=C/c2ccccc2NS(=O)(=O)c2ccc(C)cc2)nc2ccccc21	i	-18.6%	8.0%	15.8µM*	-23.8%	-4.0%
Cc1cc(C)n(-c2nc(N(c3ccccc3)c3ccccc3)nc(-n3nc(C)cc3C)n2)n1	8.91µM*	4.8%	10µM*	?	2.3%	4.8%
SMILES	ATXN viability	HT1080NT lethal	ATXN2 expr inh	TGFb inhibitor	HT1080 IDH1KD tx	HepG2 viability
Fc1cccc(CN2CCc3nc(Nc4ccc5c(c4)OCCO5)ncc3C2)c1F	?	nt	?	?	nt	-37.6%
Cc1ccc(NC(=O)C2=CCN(S(=O)(=O)c3ccc(F)cc3)CC2)cc1	i	0.0%	-20.6%	-5.3%	-2.3%	37.7%
CN1C(=O)C2C3c4ccccc4C(c4ccccc43)[C@@H]2C1=O (stereo partly drawn)	i	8.7%	0.2%	0.0%	6.0%	-1.0%
Cc1ccc(C(=O)NCC(=O)OCC(=O)c2ccc3ccccc3c2)cc1	nt	nt	nt	-2.6%	nt	-1.5%
CCN(CC)C(=O)CSc1nc(-c2ccccc2)cc(-c2ccc(OC)cc2)c1C#N	i	nt	7.9%	0.8%	nt	-1.5%
Cn1c(N)c(C(C[N+](=O)[O-])c2c(F)cccc2Cl)c(=O)n(C)c1=O (stereo not drawn)	i	?	-3.6%	0.0%	?	-25.1%
COc1cc(CNc2ccc(S(N)(=O)=O)cc2)ccc1OCc1ccccc1F	i	-2.4%	10.5%	-16.9%	-9.8%	-19.4%
C=CCC[C@@H](Cc1ccc(F)cc1)C(=O)OC[C@H](Cc1c[nH]c2ccccc12)NC(=O)[C@H](CC=C)CC(=O)N(CCO)Cc1ccccc1	22.4µM*	?	-17.4%	?	?	-35.0%
CCN(CC)C(=O)c1ccc2nc([C@H]3C[C@H](O)[C@@H](CO)O3)[nH]c2c1	i	-1.8%	0.0%	-6.3%	13.9%	-6.6%
Cc1nc2cc(NC(=O)C3CC34CCN(Cc3ccc(O)c(Cl)c3)CC4)ccc2s1 (stereo not drawn)	i	nt	nt	nt	nt	nt
CC1SC(=S)N(c2ccc(N(C)C)cc2)C1=O (stereo not drawn)	i	-0.6%	-20.8%	15.8µM*	?	-74.6%
Cc1c(CCOC(=O)CC23CC4CC(CC(C4)C2)C3)sc[n+]1CC(=O)c1ccccc1	nt	-22.1%	-58.3%	?	?	-108.8%
O=C(/C=C/c1cn(-c2ccccc2)nc1-c1ccc2c(c1)OCCO2)NCCO	i	5.3%	5.8%	0.0%	-2.7%	-159.4%
CCCCCCN1C=CC(=C2C(=O)c3ccccc3C2=O)C=C1	i	2.5%	?	8.0%	2.1%	-22.9%
CCOC(=O)c1noc2ncnc(N3CCN(c4ccccc4OC)CC3)c12	i	nt	-19.4%	?	nt	-17.7%

High-throughput results as filed in PubChem BioAssay.
